# About 2,100 (0.66%) of roughly 320,000 compounds were called active. Another 53% or so got no clear call; they are omitted. This is one part of a sample in which actives are shown more often than they occur. The call rests on the fitted dose curve; in most records, active means well fitted inhibition curve with a large enough effect in the signal ratio, with a control signal flat (not every such curve was filed as active); inconclusive means small, poorly fitted or top-dose-only effect, or effect the other way, or a change in a side signal; inactive means flat fitted curve, though single readings scatter; the % refers to the signal ratio.
# Assay: qHTS Assay for Lipid Storage Modulators in Drosophila S3 Cells;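 on cell number change: cells counted by Cell Tracker Red CMTPX staining in the red channel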; on lipid storage change, negative = inhibition: on the % scale 0 is the no-effect control and ±100 the full control effect
# Conditions: BODIPY lipid droplet fluorescence, 18-24 h, cells fed with added oleic acid; cell number change: measured here: cell count max response; series mostly up to 46.1 µM; lipid storage change, negative = inhibition: at the top concentration
# How it was run: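 Drosophila S3 cells loaded with oleic acid (400 uM, as added) and compounds at several concentrations; lipid droplets imaged by 488-nm laser-scanning cytometry, 500–530 nm intensity and object ratio to cell channel. Percent activity normalized to 20 uM Triacsin C.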
# Potency means the concentration at half of the fitted maximal effect.
Structure (SMILES),"lipid storage change, negative = inhibition",cell number change [%],outcome,Potency
COc1ccc(S(=O)(=O)N(C)c2ccc(C(=O)N3CCC(C(N)=O)CC3)cc2)cc1,1.68% (inactive),-14.8,,
O=C(Nc1ccc(F)cc1)N1CCCN(c2ccc(C(F)(F)F)cn2)CC1,5.76% (inactive),-1.28,,
CC(=O)Nc1cc(NC(C)=O)cc(C(=O)OCC(=O)N2CC(C)OC(C)C2)c1 (stereo not drawn),,-18.5,,25.9 µM (active)
O=C(NCN1CCc2ccccc2C1)c1ccccc1,,0.788,inactive,
CN(Cc1ccccc1)C(=O)COc1ccccc1Cl,-17.2% (inactive),10.4,,
CC12CCC(c3c(C(=O)O)nn(-c4ccccc4)c31)C2(C)C (stereo not drawn),-12.8% (inactive),7.24,,
CC1=CC(C)C2C(=O)N(CCC[N+](C)(C)C)C(=O)C2C1 (stereo not drawn),-2.26% (inactive),2.72,,
CN(C)C(CNC(=S)Nc1cccc(Cl)c1)c1cccnc1 (stereo not drawn),-1.12% (inactive),-7.59,,
COc1ccc(N2C(=O)/C(=C/c3ccc([N+](=O)[O-])cc3)N=C2C)c(OC)c1,12.2% (inactive),-0.57,,
COc1cc(OC)cc(C(=O)Nc2ccc(C(=O)c3ccncc3)cc2)c1,-7.33% (inactive),2.59,,
CC(=O)c1cccc(NC(=O)CN(C2CCCCC2)S(C)(=O)=O)c1,,,inactive,
CNC(=O)CN(C)S(=O)(=O)c1ccc(F)cc1,,,,20.6 µM (active)
CCC(=O)Nc1ccc(-c2nnc(SCC(=O)Nc3nccs3)n2C)cc1,8.69% (inactive),0.852,,
Cc1cc(=O)[nH]c(N/N=C/c2ccc(Cl)cc2Cl)n1,,3.1,inactive,
NC(=O)Nc1ccc(C(=O)OCC(=O)N2CCCC2=O)cc1,17.3% (inactive),-27.9,,
COc1ccc(CCC(=O)OCC(=O)Nc2sccc2C(N)=O)cc1,,-27.9,,6.51 µM (active)
N#Cc1c(N)nc2c(c1-c1ccc(F)cc1)c(=O)nc1sccn12,23% (inactive),,,
Cc1cc(C)c(S(=O)(=O)N2CCN(C(=O)N3CCOCC3)CC2)c(C)c1,,-4.21,,3.66 µM (active)
Cn1cnnc1Sc1ccc(C(F)(F)F)cc1[N+](=O)[O-],5.81% (inactive),20.3,,
O=C(COC(=O)c1ccc([N+](=O)[O-])o1)Nc1nc2ccccc2s1,-1.77% (inactive),-3.3,,

Structure (SMILES),"lipid storage change, negative = inhibition",cell number change [%],outcome,Potency
O=[N+]([O-])c1ccc(N2CCN(CCO)CC2)cc1Sc1nc2ccccc2[nH]1,-5.35% (inactive),-10.6,,
Cc1cc(NC(=O)CSc2ncnc3sc(C)c(C)c23)no1,,,inactive,
CC(=O)NS(=O)(=O)c1ccccc1,-11.7% (inactive),-6.94,,
COc1ccc(CC(=O)OCC(=O)N2CCCc3ccccc32)cc1,,-4.06,inactive,
Cc1ccc(C(=O)c2oc3nc(C)cc(C)c3c2N)cc1,-5.18% (inactive),-19,,
COc1ccc(OCC(=O)N/N=C/C2CC=CCC2)cc1 (stereo not drawn),,-11.3,inactive,
CCOc1ccc(/C=C2/Sc3ccc(C(=O)N4CCOCC4)cc3N(C)C2=O)cc1OC,,-3.07,,20.6 µM (active)
Cc1ccc(CNC(=O)C2CCCN(S(=O)(=O)c3cnc[nH]3)C2)cc1 (stereo not drawn),-2.15% (inactive),-11.5,,
Cc1csc(NC(=O)c2ccc(S(=O)(=O)N3CCCC3)cc2)n1,3.45% (inactive),5.75,,
COc1ccc(/C(O)=C2/C(=O)C(=O)N(CCN(C)C)C2c2ccccc2)cc1Cl (stereo not drawn),4.66% (inactive),-4.09,,
c1ccc(-c2cnn3c(-c4ccccc4)c(-c4ccccc4)nc3n2)cc1,,-3.03,,3.26 µM (active)
O=C(c1cccc(COc2cccc3ccccc23)c1)N1CCCC1,0.849% (inactive),-5.05,,
CCOc1ccc(NC(=O)CCN2CCCCC2)cc1,,9.23,inactive,
CC1Oc2ccccc2C=C1/C=N/NC(=O)[C@@H](C)NC(=O)OC(C)(C)C (stereo partly drawn),5.39% (inactive),8.38,,
O=C(NCC1CCCO1)C(=O)N/N=C\c1ccc2c(c1)OCO2 (stereo not drawn),,-7.51,inactive,
Cc1ccc(F)c(NC=C2C(=O)OC(C)(C)OC2=O)c1,,-13.4,inactive,
CCOC(=O)C1CCN(Cc2ccc(OC)c(OCc3ccccc3)c2)CC1,,-8.13,inactive,
COc1ccc(Cl)cc1NC(=O)NCC1CCN(Cc2cc(C)ccc2C)CC1,-4.05% (inactive),-15.2,,
CCOc1ccc(N(CC(=O)NCC2CCCO2)S(=O)(=O)c2ccc(OC)c(OC)c2)cc1 (stereo not drawn),4.7% (inactive),14.4,,
CCN1CCN(Cc2c(C)[nH]c3ccc(OC)cc3c2=O)CC1,,9.98,inactive,

Structure (SMILES),"lipid storage change, negative = inhibition",cell number change [%],outcome,Potency
O=C(NNc1nc2c(F)cccc2s1)C1COc2ccccc2O1 (stereo not drawn),,,inactive,
O=C(Cn1c2ccccc2c2nc3n(c(=O)c21)CCS3)N1CCCC1,,-22.8,inactive,
COc1cccc(C2/C(=C(/O)c3ccc4c(c3)OCO4)C(=O)C(=O)N2CCN2CCOCC2)c1 (stereo not drawn),-7.15% (inactive),25.8,,
O=C(Nc1nc2ccc(F)cc2s1)c1ccc(N2CCCC2=O)cc1,-0.195% (inactive),-14.4,,
COc1ccc(NC(=O)C2CCN(S(=O)(=O)c3ccc4c(c3)NC(=O)C(C)S4)CC2)cc1 (stereo not drawn),,2.12,inactive,
O=C(NC(Nc1nc2ccc([N+](=O)[O-])cc2s1)(C(F)(F)F)C(F)(F)F)c1ccccc1Cl,,-26.5,,5.8 µM (active)
CCn1cnc2c1c(=O)n(CC(=O)OC(C)C(N)=O)c(=O)n2Cc1ccccc1 (stereo not drawn),-5.23% (inactive),10.8,,
COc1ccc2nc(SCc3ccccc3C)nc(C)c2c1,-4.04% (inactive),-12.5,,
CC(Sc1ccccc1)C(=O)N1CCN(S(=O)(=O)c2ccccc2F)CC1 (stereo not drawn),-1.62% (inactive),-14.5,,
Cc1ccc(C=Nc2ccccc2C(N)=O)o1,8.66% (inactive),-8.21,,
CCn1c(=NC(=O)c2ccc(S(=O)(=O)N3CCOCC3)cc2)sc2cccc(OC)c21,,4.06,,16.4 µM (active)
COc1ccc(-n2c(/C=C(\C)O)nc(=O)c3c(C)cc(C)nc32)cc1,,,inactive,
CC(C)(C)c1ccc(OC(=O)Cn2c(C(F)(F)F)nc3ccccc32)cc1,,-15.3,,13 µM (active)
O=C(NCc1ccco1)C1CCCN1C(=O)Nc1cccc(Cl)c1 (stereo not drawn),10.9% (inactive),3.19,,
COc1ccc([N+](=O)[O-])cc1NC(=O)c1cccnc1,-20.3% (inactive),9.82,,
COc1ccc(CCNC(=O)C2CCN(c3nn4c(=O)cc(C)nc4s3)CC2)cc1OC,-13.5% (inactive),,,
CCOc1ccc(N=C2NC(=O)/C(=C/C(=O)OC)S2)cc1,,,,25.9 µM (active)
Cc1cccc2cc(COC(=O)C3CCCCC3)c(=O)[nH]c12,,10.5,inactive,

# From PubChem BioAssay AID2685 (National Center for Advancing Translational Sciences (NCATS), 2010)
